FMDV RLuc: FMDV antiviral activity by Renilla signal; FMDV replicon cells, Renilla luciferase signal; Potency, µM (highest dose often 57.5 µM), inactives show at the highest dose activity change, negative = inhibition, hits mostly inhibitors; 120,000 compounds, 0.32% hits; further: nearly all actives have a fitted effect of over 55% in size
FMDV antiviral: shows antiviral activity against foot and mouth disease virus; AID 1745856; 120,000 compounds, 0.23% hits; Potency, µM (top dose mostly 57.5 µM), without a hit: at the highest dose activity change, negative = inhibition, usual class: inhibitors; FMDV antiviral cell assay, firefly luciferase signal; further: nearly all actives have a fitted effect of over 60% in size
Starred values were filed as active, the others as inactive; [ ] = another dose, or the depositor's remark. Sampled rows, rich in hits. Any-hit rate of the full collection: about 0.4%. The call rests on the fitted dose curve. On the % scale 0 is the no-effect control and ±100 the full control effect; potency means the concentration at half of the fitted maximal effect.

Screening CCn1c2c(c(=O)n3ncc(C(=O)N4CCN(c5ccc(Cl)cc5)CC4)c13)CN(Cc1ccc(OC)cc1)CC2 returned FMDV RLuc 22.4µM* and FMDV antiviral inconclusive.
Screening S=c1cc[nH]c(=S)[nH]1 returned FMDV RLuc 12.7% and FMDV antiviral 13.5%.
For CNc1nc2c(c(=O)n(C)c(=O)n2C)n1CC(O)COc1ccc(OC)cc1 (stereo not drawn) the results were FMDV RLuc 22.4µM* and FMDV antiviral inconclusive.
COc1ccc(C2(c3ccc(OC)cc3)C=Cc3c(ccc4ccc(O)cc34)O2)cc1 was read as FMDV RLuc -16.0% and FMDV antiviral -3.3%.
`Cc1ccc(OCn2ccc(C(=O)NCc3c(C)nn(C)c3C)n2)c(C)c1` gave FMDV RLuc 10µM* and FMDV antiviral 12.6µM*.
For COc1ccc(CCNc2nccn(-c3ccc(C)c(C)c3)c2=O)cc1OC the results were FMDV RLuc 7.94µM* and FMDV antiviral inconclusive.
`CCS(=O)(=O)c1ncc(Cl)c(C(=O)N(Cc2ccccc2)C2CCS(=O)(=O)C2)n1` (stereo not drawn) gave FMDV RLuc 25.1µM* and FMDV antiviral inconclusive.
O=C(Nc1ccc2c(c1)OCCCO2)c1ccc(SCc2cscn2)cc1 was read as FMDV RLuc inconclusive and FMDV antiviral -10.1%.
For CCc1cccc(C)c1NC(=O)C(C)n1c2ccccc2c2nc(=O)cc(C)n21 (stereo not drawn) the results were FMDV RLuc -6.9% and FMDV antiviral -10.5%.
`Cc1cccc(N/N=C/c2ccc(F)c(F)c2)c1` gave FMDV RLuc 32.4% and FMDV antiviral 13.6%.
For O=S(=O)(c1cccc(F)c1)N1CCC(Oc2ccc(-n3cnnn3)cc2)CC1 the results were FMDV RLuc inconclusive and FMDV antiviral 22.4µM*.
Cn1cc(C(C(=O)O)N2CCN(Cc3ccncc3)CC2)c2ccc(C(=O)O)cc21 (stereo not drawn) was read as FMDV RLuc 6.4% and FMDV antiviral 14.6%.
For CCc1ccccc1Nc1nn2c(=O)c3ccc(C(=O)NCCc4ccccc4)cc3nc2s1 the results were FMDV RLuc 0.0% and FMDV antiviral 0.0%.
Screening Cc1ccccc1CC(=O)Nc1cccc2ncccc12 returned FMDV RLuc 8.9% and FMDV antiviral 20.9%.
Screening Cc1cc(C(=O)Cn2c(Cl)nc3c2c(=O)n(C)c(=O)n3C)c(C)n1CC(F)(F)F returned FMDV RLuc 15.8µM* and FMDV antiviral 22.4µM*.
For COc1ccc(Cc2nnc(SC(C)c3nc4ccccc4c(=O)[nH]3)n2N)cc1 (stereo not drawn) the results were FMDV RLuc 4.0% and FMDV antiviral 5.3%.
O/N=C/c1ccccc1OCc1ccccc1 was read as FMDV RLuc -5.5% and FMDV antiviral 84.0%.
For Cc1cccc(COc2ccc(CNC(=O)c3nccnc3N)cc2)c1 the results were FMDV RLuc 14.1µM* and FMDV antiviral inconclusive.
Cc1ccc(NC(=O)c2ccc(-n3cnc(NC(=O)C(C)C)c3)cc2)cc1C was read as FMDV RLuc 14.7% and FMDV antiviral 88.3%.
`COc1ccc(N(Cc2cc(CN3CCOCC3)cs2)S(=O)(=O)c2cc(C)cc(C)c2)cc1` gave FMDV RLuc -1.4% and FMDV antiviral 25.1µM*.
CCCCCCCCCCCCCCCC[N+](C)(C)C was read as FMDV RLuc -16.3% and FMDV antiviral -27.4%.
Screening COc1cccc(C(=O)N2CCC(c3nc4ccccc4s3)CC2)c1 returned FMDV RLuc -3.9% and FMDV antiviral -8.5%.
Screening Cc1ccc(SCC(=O)NC2(C#N)CCCCC2)nc1 returned FMDV RLuc 1.8% and FMDV antiviral 8.9%.
O=[N+]([O-])c1ccccc1/C=N/Nc1ccc(S(=O)(=O)Nc2ccc(Cl)cc2)cc1[N+](=O)[O-] was read as FMDV RLuc 181.0% and FMDV antiviral -11.2%.
For CCN1CCN(CCOc2ccc3cc(-c4ccccc4)c(=O)oc3c2)CC1 the results were FMDV RLuc -3.5% and FMDV antiviral 196.7%.
For Nc1ccc(OCC2CC2)c(F)c1 the results were FMDV RLuc 11.6% and FMDV antiviral 120.6%.
O=C(Nc1ccc(SCc2cccnc2)cc1)c1ccc2c(c1)OCCCO2 was read as FMDV RLuc 17.8µM* and FMDV antiviral inconclusive.
Cc1ccnc(NC(=O)c2cc(-c3ccc(C)o3)nc3ccccc23)c1 was read as FMDV RLuc -0.2% and FMDV antiviral 50.6%.
`CCc1cc2c(=O)c(Oc3ccc(I)cc3)c(C(F)(F)F)oc2cc1OC(=O)c1ccc(Br)cc1` gave FMDV RLuc 12.1% and FMDV antiviral 6.1%.
For C=CCNc1nc(C(=O)OC(C)C(=O)NCC(=O)Nc2c(C)cccc2C)cs1 (stereo not drawn) the results were FMDV RLuc -8.7% and FMDV antiviral 2.5%.
Screening COc1cc(/C=C(/C#N)C(=O)c2ccccc2C)cc(Cl)c1O returned FMDV RLuc 5.6%[1.06 µM] and FMDV antiviral -1.8%.
Screening COC(=O)c1ccc(/C=C(/Cl)c2ncc(-c3ccc(Cl)cc3)o2)cc1 returned FMDV RLuc 10.6% and FMDV antiviral 31.8%.
For Cc1cccc(C)c1NC(=O)c1ccc2ncsc2c1 the results were FMDV RLuc 4.6% and FMDV antiviral 22.4µM*.
For Cc1nc(C)c(-c2ccc(SCC(=O)Nc3ccc(F)c(F)c3)nn2)s1 the results were FMDV RLuc 7.94µM* and FMDV antiviral inconclusive.
O=C(Nc1ccccc1Br)C1=C(c2ccccc2)S(=O)(=O)CCO1 was read as FMDV RLuc inconclusive and FMDV antiviral -29.6%.
For COc1ccc2c(C)c(CCC(=O)Nc3c(C)cccc3C)c(=O)oc2c1 the results were FMDV RLuc 3.4% and FMDV antiviral -12.7%.
Screening CCOc1ccc(-c2nc(CSCC(=O)N3CCN(c4cccc(C(F)(F)F)c4)CC3)c(C)o2)cc1 returned FMDV RLuc inconclusive and FMDV antiviral 28.2µM*.
`COc1cc(C(=O)NCC2COc3ccccc3O2)cc(OC)c1C` (stereo not drawn) gave FMDV RLuc 4.9% and FMDV antiviral 15.2%.
CCc1ccc(C(=O)N(CC)CC)o1 was read as FMDV RLuc 20.4% and FMDV antiviral 19.4%.
COc1cc(/C=C(/C#N)C(=O)c2ccccc2)ccc1OC(F)F was read as FMDV RLuc -11.0%[1.06 µM] and FMDV antiviral 3.5%.
`CSc1cccc(Nc2nc(N)c(C(=O)c3ccccc3F)s2)c1` gave FMDV RLuc 12.6% and FMDV antiviral 77.3%.
